FLuc counter: qHTS profiling assay for firefly luciferase inhibitor/activator using purifed enzyme and Km concentrations of substrates (counterscreen for miR-21 project); Luciferin 4-monooxygenase (Photinus pyralis), P08659; purified FLuc, Km substrates, luminescence inhibition; Potency, µM (doses to about 57.5 µM), for inactives: at the top dose activity change, negative = inhibition, actives largely listed as inhibitors; actives 6.9% (n = 360,000);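 further: plate controls were vehicle for no effect and reference inhibitor for full effect; nearly all actives have a fitted effect of over 55% in size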
Target sequence (P08659 whole entry, looked up): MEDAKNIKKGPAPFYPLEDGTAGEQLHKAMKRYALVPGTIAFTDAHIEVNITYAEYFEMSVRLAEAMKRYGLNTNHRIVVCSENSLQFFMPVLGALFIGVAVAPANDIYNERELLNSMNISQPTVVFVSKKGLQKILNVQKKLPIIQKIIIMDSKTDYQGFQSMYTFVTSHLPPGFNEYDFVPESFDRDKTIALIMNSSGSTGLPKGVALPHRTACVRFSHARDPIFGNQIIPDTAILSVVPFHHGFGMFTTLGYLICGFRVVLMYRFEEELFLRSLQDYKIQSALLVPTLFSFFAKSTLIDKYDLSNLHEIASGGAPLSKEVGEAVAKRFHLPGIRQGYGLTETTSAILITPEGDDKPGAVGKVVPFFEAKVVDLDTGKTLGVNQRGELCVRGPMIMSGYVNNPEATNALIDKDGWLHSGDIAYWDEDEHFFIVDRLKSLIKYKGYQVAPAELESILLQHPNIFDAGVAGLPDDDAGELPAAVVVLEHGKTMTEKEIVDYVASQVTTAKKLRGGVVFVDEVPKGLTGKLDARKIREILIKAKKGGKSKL
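Purified P. pyralis luciferase, 10 nM final, with Km-level 10 uM D-luciferin and 10 uM ATP in 50 mM Tris acetate pH 7.5, 10 mM Mg acetate, 0.01% Tween-20, 0.05% BSA; 6-point qHTS titration about 60 µM downward; luminescence read.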
SMN2 splice up: qHTS Assay for Enhancers of SMN2 Splice Variant Expression; actives 2.8% (n = 210,000); HEK293 SMN2-luciferase splicing reporter, luminescence, 30-36 h; Potency, µM (titrated, usually from 46.1 µM), for inactives: top-dose activity change, positive = activation, hits mostly activators; further: % of control where 0% means no effect; nearly all actives have a fitted effect of over 55% in size
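HEK293 cells carry an SMN2 […]–luciferase reporter in which exon 7 inclusion puts luciferase in frame. Cells were plated 10-12 h before compound addition, then incubated 30-36 h at 37C. ONE-Glo luminescence was read; sodium butyrate at 4.5 mM final served as control.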
ELG1 genotoxic: qHTS screen for small molecules that induce genotoxicity in human embryonic kidney (HEK293T) cells expressing luciferase-tagged ELG1. actives 1.3% (n = 330,000). AID 504466, 2011. HEK293T ELG1-luciferase reporter, luminescence, 16 h. Potency, µM (doses to about 46 µM), inactives show at the top dose activity change, positive = activation, most hits filed as activators; further: % of control where 0% means no effect; nearly all actives have a fitted effect of over 60% in size
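DMSO vehicle served as control against compound-treated ELG1-luciferase HEK293T cells; exposure lasted 16 hr at 37 °C and 5% CO2, followed by ONE-Glo luminescence detection after 30 min.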
NPC1 promoter act: qHTS Assay for NPC1 Promoter Activators; actives 2.4% (n = 320,000); Potency, µM (titrated, usually from 9.22 µM), inactives show at the top dose activation, hits mostly activators; Huh7 NPC1 promoter luciferase reporter, 24 h; further: % of control where 0% means no effect; nearly all actives have a fitted effect of over 60% in size
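Readout is luciferase luminescence, reflecting NPC1 promoter activation in stably transfected Huh7 cells after 24 h compound exposure at 37 °C in reduced-serum medium with 10% FBS.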
Rab9 prom act: qHTS Assay for Rab9 Promoter Activators | AID 485297, 2010 | Huh7 Rab9 promoter-luciferase reporter, luminescence, 24 h | Potency, µM (titrated, usually from 9.22 µM), without a hit: top-dose activation, negative = inhibition, usual class: activators | actives 2.8% (n = 320,000); further: % of control where 0% means no effect; nearly all actives have a fitted effect of over 60% in size
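Steps: seed 1500 Huh7 Rab9-luc cells per well, rest 2 h at 37 °C; add compound in DMSO; incubate 24 h; add luciferase reagent, 10 min ambient; read luminescence.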
ELG1 DNA repair: qHTS screen for small molecules that inhibit ELG1-dependent DNA repair in human embryonic kidney (HEK293T) cells expressing luciferase-tagged ELG1. HEK293T ELG1-luciferase reporter, luminescence, 16 h; DNA damage induced by 5-fluorouridine. Potency, µM (series often up to 46.1 µM), inactives show top-dose activity change, negative = inhibition, usual class: inhibitors. actives 2.3% (n = 330,000). AID 504467, 2011; further: on the % scale 0 is the no-effect control and ±100 the full control effect; nearly all actives have a fitted effect of over 55% in size
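Overnight (16 hr) co-exposure of 2,000 cells/well to 5-fluorouridine and compound at 37 °C preceded detection. Luciferase was quantified via ONE-Glo luminescence; loss of signal denotes inhibition.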
* marks the source's active call; other numbers are inactive results; ? = inconclusive; / = no result shown; [ ] = remark or other dose. In the library only some 9.2% were active in any assay of this set; here they are far more common. The call rests on the fitted dose curve; in most records, active means well fitted curve in the direction sought with a large enough effect; inconclusive means small, poorly fitted or top-dose-only effect, or another doubt; inactive means no such curve, though single readings can be large; an effect the other way counts as inactive or inconclusive. Potency means the concentration at half of the fitted maximal effect.

SMILES	FLuc counter	SMN2 splice up	ELG1 genotoxic	NPC1 promoter act	Rab9 prom act	ELG1 DNA repair
Cc1cc(NC(=O)Nc2ccc3c(ccn3C)c2)sn1	/	?	/	7.31µM*	6.51µM*	/
COc1ccc(/C=N/Nc2nonc2N)cc1OC	?	23.0%	0.1%	0.2%	-6.2%	?
CCOC(=O)C1=NN(c2cccc(Cl)c2)C2=NC(C)=C(C(=O)OC)C(c3cccs3)N12 (stereo not given)	0.2%	-10.4%	-4.6%	-12.1%	-3.0%	20.6µM*
O=C(COc1ccc2oc3c(c2c1)CCCC3)Nc1ccc(Cl)cc1	-8.8%	-2.0%	/	/	/	/
Cn1ncc(Br)c1C(=O)Nc1c(F)c(F)cc(F)c1F	0.1%	25.1µM*	16.7%	-6.2%	-5.1%	?
COc1cc(C(=O)NCC(c2cccs2)N2CCOCC2)cc(Br)c1OCc1ccccc1 (stereo not given)	/	/	-11.2%	/	/	0.0%
COc1ccccc1CNC(=O)CSc1nc(=O)[nH]c2c1CCC2	3.6%	/	/	/	/	/
CCOc1cc(/C=C/C(=O)OCC(=O)NCc2ccco2)cc(Cl)c1OC	0.4%	/	1.9%	-5.3%	-5.7%	-5.0%
COc1ccc(NC(=O)/C=C2\SC(=O)NC2=O)cc1	12µM*	23.0%	12.0%	5.8%	-1.3%	0.0%
CC(=N\NC(=O)c1ccc([N+](=O)[O-])cc1)/C(=N/O)C(=O)Nc1ccccc1	1.0%	/	-11.3%	12.5%	10.7%	?
Cc1cc(C)c2sc(NC(=O)c3ccc([N+](=O)[O-])o3)nc2c1	13.5µM*	/	1.1%	0.1%	9.6%	?
O=C(CN1C(=O)/C(=C/c2ccco2)SC1=S)Nc1ccc(O)c(C(=O)O)c1	?	/	4.4%	-2.2%	8.7%	-7.3%
COc1cc(/C=N/Nc2ccccn2)ccc1O	6.01µM*	/	9.2µM*	3.9%	?	?
O=C(Nc1ccc(Oc2ccsc2C(=O)O)cc1)c1ccccc1	23.9µM*	/	-0.2%	-1.1%	-8.0%	20.0%
Cn1c(CNc2ccc(Cl)cc2)nc2ccccc21	6.75µM*	7.08µM*	4.61µM*	4.47µM*	?	?
Cc1cc(/C=C(\C#N)C(=O)Nc2ccccc2)c(C)n1-c1ccc2c(c1)OCO2	10.7µM*	-13.7%	-4.5%	6.0%	1.3%	?
CC(=O)NS(=O)(=O)c1ccc(Nc2ccc([N+](=O)[O-])c3nonc23)cc1	-12.4%	/	-2.5%	0.0%	0.7%	8.6%
Cc1ccc(-c2nnc(SCC(=O)NC(C)(C)C)nc2-c2ccc(C)cc2)cc1	3.7%	/	/	/	/	/
[N-]=[N+]=NC[C@@H]1O[C@@H](n2cnc3c(N)ncnc32)[C@@H]2O[C@@H]21	/	-3.6%[9.22 µM]	/	/	/	/
CN(C)S(=O)(=O)n1cnc([C@@H]2[C@@H]3C(=O)OC[C@@H]3C[C@]23N=CN(Cc2ccccc2)C3=O)c1	1.0%	/	2.0%	-2.0%	2.5%	4.8%
NC(=O)c1ccc(-c2noc(-c3cccc(Cl)c3)n2)cc1	?	/	?	2.51µM*	?	?
Cc1ccc(S(=O)(=O)c2cnc(SCC(=O)Nc3ccc4c(c3)OCCO4)[nH]c2=O)cc1Cl	10.7µM*	/	/	/	/	/
Nc1c(-c2nc(-c3cccs3)no2)nnn1-c1cccc(Cl)c1	-3.1%	/	/	/	/	/
CC1(C)CC(N2CCCC2)=CC(=[N+]2CCCCCC2)C1	-3.7%	-71.8%	-14.7%	-47.9%	-47.7%	0.58µM*
Cc1ccc(NC(=O)Cn2c(=O)n(CCc3ccccc3)c(=O)c3sc4ccccc4c32)cc1C	-0.4%	16.1%	/	/	/	/
SMILES	FLuc counter	SMN2 splice up	ELG1 genotoxic	NPC1 promoter act	Rab9 prom act	ELG1 DNA repair
NC(=O)/C(=C/c1ccc2c(c1)OCO2)NC(=O)c1ccco1	5.0%	-7.3%	0.5%	0.4%	-5.7%	-1.2%
Cn1c(=O)c2c(nc(N/N=C/c3cccs3)n2Cc2ccccc2)n(C)c1=O	-13.1%	-55.1%	0.4%	-6.6%	-10.7%	6.51µM*
CCN1CCN(CCCNC(=O)Cn2nc(C)n3c(cc4cc(C)ccc43)c2=O)CC1	4.7%	-7.3%	/	/	/	/
Cc1cccc(OCC(=O)O/N=C(\N)c2ccc(Cl)cc2)c1	-18.4%	-12.5%	1.2%	-5.6%	2.8%	11.6%
CCN1CCN(C(=O)c2cc3c(-c4ccc(Cl)cc4)nn(C)c3s2)CC1	-1.2%	0.4%	2.4%	8.4%	7.2%	-19.6%
Oc1ccc(-c2nccc(-c3ccc(Cl)cc3)n2)cc1	16.9µM*	11.9%	?	2.0%	13.2%	?
Cc1cnc(NC(=O)C2CC(=O)N(c3cccc(Cl)c3)C2)s1 (stereo not given)	-0.4%	/	-14.7%	24.9%	-36.8%	?
CCCOc1ccc(N2CC(C(=O)Nc3cccc(Cl)c3Cl)CC2=O)cc1 (stereo not given)	-0.8%	12.5%	/	/	/	/
Cc1cc(C)n2cc(CSc3nc4ccccc4s3)nc2n1	21.3µM*	11.2µM*	?	?	3.55µM*	?
CCC1(c2ccccc2)NC(=O)N(CC(=O)NNC(=O)c2ccoc2C)C1=O (stereo not given)	4.4%	/	0.7%	-3.2%	-0.7%	-1.2%
CC1CCN(S(=O)(=O)c2cc(C(=O)N3CCN(c4ncccn4)CC3)ccc2Br)CC1	1.0%	-6.7%[1.84 µM]	-2.2%	-11.7%	0.4%	18.4µM*
CCSc1nsc(NC(=O)Nc2ccccc2F)n1	10.7µM*	/	-5.2%	2.82µM*	1.58µM*	?
Cc1ccc(NC(=O)c2cccc(NC(=O)/C=C/c3ccco3)c2)cc1C	1.9µM*	17.8µM*	0.0%	?	3.16µM*	?
O=C(CCCCCn1c(=S)[nH]c2cc3c(cc2c1=O)OCO3)N1CCN(Cc2ccccc2)CC1	-1.7%	-16.9%	-0.7%	-4.8%	-3.3%	-26.7%
Cc1cc(C)cc(N(CCC#N)C(=O)COC(=O)Cn2[nH]c(=O)c3ccccc3c2=O)c1	/	/	-2.1%	/	/	7.5%
Cc1cc(C)cc(C(=O)O/N=C(\N)c2ccc(Br)cc2)c1	-19.7%	15.1%	0.9%	?	?	21.3%
CC(=O)Nc1sc(C)c(C)c1C(=O)OCC(=O)N(Cc1ccccc1)C(C)C	-0.5%	/	-1.4%	-0.5%	3.3%	-22.4%
CCn1c(=O)c(=O)n(CC)c2cc(N3CCCCC3)c(NC(=O)c3ccc(OC)c(OC)c3)cc21	3.5%	2.8%	/	/	/	/
Cc1cccc(Nc2c([N+](=O)[O-])c(=O)oc3ccccc23)c1	-4.6%	/	0.6%	-4.3%	?	7.0%
Cc1ccc(S(=O)(=O)N(C)C)cc1NC(=S)N1CCN(Cc2ccc3c(c2)OCO3)CC1	-0.9%	-70.5%	-9.4%	-20.6%	-13.5%	8.2µM*

Bioassay records as filed in PubChem.
